# Screening data (PubChem BioAssay)
# Most compounds without a hit are left out; they make up all but 3.4% or so of the library.
# MITF primary: MITF inhibitors, primary screen, biochemical, AlphaScreen, human | Microphthalmia-associated transcription factor (Homo sapiens), O75030 | AlphaScreen MITF homodimerization, bead proximity signal | inhibition, % at 2.6 µM | 0.91% of 650,000 active | AID 1259374, 2018; in the data active means inhibition above about 50%;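 further: 0% = vehicle wells with protein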
# GPR151 activ: activators of human GPR151, primary screen, cell-based, PathHunter beta-arrestin, luminescence; G-protein coupled receptor 151 (Homo sapiens), Q8TDV0; PathHunter beta-arrestin GPR151 cells; activation, % at 11.2 µM; 1% of 650,000 active; AID 1508602, 2020; in the data active means activation above about 4.9%;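 further: 0% = median of compound wells and 100% = cells with positive control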
# FBW7 activator: FBW7 E3 ligase activators, primary screen, biochemical, AlphaScreen, human. AID 1259310, 2017. AlphaScreen FBW7–phospho-cyclin E peptide binding, activator screen. 0.13% of 650,000 active. F-box/WD repeat-containing protein 7 (Homo sapiens), Q969H0. normalized activity (activation), % at 26.1 µM; in the data active means normalized activity above about 1.9%;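 further: purified mutant Fbw7 with reduced substrate affinity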
# TEAD-YAP inh: TEAD-YAP interaction inhibition, primary screen, TEAD-YAP interaction inhibitor project, luminescence, HEK-TIYL cells; TEAD-Gal4/YAP UAS-luciferase luminescence; 1.4% of 640,000 active; inhibition, % at 9.12 µM; in the data active means inhibition above about 32%;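 further: 0% = median of test compound wells and 100% = reference inhibitor wells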
# The depositor's hits bear a star.
SMILES,MITF primary,GPR151 activ,FBW7 activator,TEAD-YAP inh
COCCNC(=O)c1ccc2c(c1)N=C(C)c1c(C)ccc(C)c1S2,5.6,0.2,0.4,73.8*
COc1ccc(C(=O)OCC(=O)c2cc(C)n(CC(F)(F)F)c2C)cc1[N+](=O)[O-],-6.2,0.5,0.0,8.8
O=C(c1ccccc1)c1ccc(OCCCCN2CCOCC2)cc1,47.6,-1.8,0.6,-3.5
COc1ccc(/C(O)=C2/C(=O)C(=O)N(CCCN(C)C)C2c2ccc(C)cc2)cc1 (stereo not drawn),1.1,-1.1,0.6,3.3
COc1ccc(-c2cc3nc(C)c(CCC(=O)N4CCCC4)c(C)n3n2)c(OC)c1,-3.8,1.1,0.1,6.0
CC(=O)c1cccc(NC(=O)CSC2N=c3ccc([N+](=O)[O-])cc3=N2)c1 (stereo not drawn),70.6*,-0.3,0.0,-0.7
Oc1ccc(/C=N/Nc2ccc(Cl)nn2)c(O)c1,55.2*,-4.2,-0.4,8.9
Cn1c(=O)c2c(ncn2CCn2cnc3c2c(=O)n(C)c(=O)n3C)n(C)c1=O,1.7,-2.0,0.2,0.5
CSc1ccc(-c2ccc(-n3ccnc3)cc2)nn1,-37.2,-7.8,-0.1,52.0*
COc1ccccc1Nc1c(-c2ccc(C)c(C)c2)c(=O)c1=O,15.7,0.3,0.6,-10.0
CC#CC(=O)N1CCC(C2(c3cccnc3)NC(=O)N(CCc3cccs3)C2=O)CC1 (stereo not drawn),-0.4,0.0,0.4,16.2
COc1cc2c(cc1OC)[C@@H]1C(=O)c3ccc4c(c3O[C@@H]1CO2)C=CC(C)(C)O4,-3.6,1.5,-0.1,68.9*
Cc1ccc(Oc2ncnc3c2cnn3-c2ccccc2)cc1,8.2,0.7,-0.1,50.8*
O=C(CSc1nnc(C2CC2)n1CC1CCCO1)Nc1cccc(F)c1 (stereo not drawn),5.4,-0.2,0.0,-0.8
Oc1ccc(CCNc2cc(Nc3cnccn3)ncn2)cc1,-11.0,3.3,-0.1,45.5*
Cc1nc2ccc(Cl)cn2c1C(=O)NN=C1CCCCC1,-0.1,-0.3,0.0,11.3
O=C1NC(=O)N(Cc2ccccc2)C(=O)/C1=C/c1ccc(Br)o1,57.7*,-1.1,-0.7,10.8
CSc1ccc(C(=O)NC2CC2)cc1[N+](=O)[O-],12.2,0.5,0.0,-0.3
OC1CCC(Nc2nc(NC3CCN(Cc4ccccc4)CC3)c3ncn(Cc4ccc(C(F)(F)F)cc4)c3n2)CC1 (stereo not drawn),2.5,2.9,0.0,49.4*
Cc1ccn2c(-c3csc(Nc4cccc(O)c4)n3)c(C)nc2c1,4.2,-0.5,-0.1,49.1*
O=C(Nc1cnc2ccccc2c1)c1cccc(F)c1,-2.9,-1.0,0.1,35.5*
Cc1ccc2[nH]c(=O)c(CN(CCO)S(=O)(=O)c3c(C)ccc4nsnc34)cc2c1,-9.9,0.1,-0.2,-7.3
CCCNc1ccnc(Nc2ccncc2)n1,2.9,-1.3,0.0,36.0*
CCOC(=O)c1ccc(Nc2ccc3nonc3c2[N+](=O)[O-])cc1,4.5,0.7,0.1,7.3
O=C(O)c1cccc(COc2ccc(CO)cc2Cl)c1,10.6,-13.0,1.1,95.0*
SMILES,MITF primary,GPR151 activ,FBW7 activator,TEAD-YAP inh
CCN(CC)c1nc(Nc2ccc(N3CCOCC3)cc2)nc(Nc2ccc(-n3ccnc3)cc2)n1,18.4,2.3,0.1,65.2*
CCOc1ccc(OCCOCCN2CCOCC2)cc1,49.3,-1.5,0.4,2.6
O=C(Nc1ccc(Oc2ccccc2)cc1)c1ccc(F)c(S(=O)(=O)N2CCOCC2)c1,-3.6,0.3,-0.1,62.9*
CCOC(=O)C1=C(C)OC(N)=C(C#N)C1c1ccc(OC)c(OC)c1 (stereo not drawn),-0.4,-0.1,-0.1,-0.6
C#CCOC(=O)CCCC(=O)Nc1ccc([N+](=O)[O-])cc1Cl,5.7,0.4,-0.1,3.9
CC(C)(C)OC(=O)N/N=C\c1cccs1,3.6,-0.9,5.6*,-27.1
COc1ccc(-c2nc(C(=O)Nc3cc(OC)c(OC)c(OC)c3)cs2)cc1,1.8,-0.4,1.1,13.6
COc1ccc(-c2nc(Nc3cc(OC)c(OC)c(OC)c3)nc(OC)n2)cc1,-2.0,-0.8,-0.1,45.3*
O=C(CN1Cc2ccccc2C1=O)NCc1ccc(F)cc1,7.7,0.9,0.3,3.4
CC/C(Cc1ccccc1)=N/NC(=O)CCC(=O)Nc1cccc(C)c1,5.2,-0.4,0.0,9.8
O=C(Nc1ccc(O)cc1)c1cc2ccccn2n1,6.4,-2.9,0.3,55.8*
O=C1c2c(O)cc(O)cc2O[C@H](c2ccc(O)c(O)c2)[C@@H]1O,-5.5,-0.4,-0.1,10.7
CCC(=O)NC(c1ccc2c(c1)OCO2)c1cc([N+](=O)[O-])c2cccnc2c1O (stereo not drawn),62.9*,-0.6,-0.8,-13.7
Cc1ccc(C(=O)Nc2ccc(S(=O)(=O)NCc3ccccc3)cc2)cc1,-14.5,-1.0,0.4,32.1*
